{"source": "PubChem BioAssay AID1259389", "about": "(Center for Chemical Genomics, University of Michigan, 2018)", "note": "The whole screen tested about 100,000 compounds, of which about 620 (0.62%) were called active. This is one part of a sample in which actives are shown more often than they occur. Values without a mark were called inactive. Rule for the calls: active = z-score of 3 or more in at least 2 runs; inactive = the rest.", "data": [{"test": "TAR RNA-Tat peptide displacers, HIV-1, primary screen, biochemical, FRET, FAM/TAMRA-labeled Tat (AID 1259389)", "settings": "HIV-1 TAR RNA, Tat peptide displacement FRET; active compounds read high", "values": [{"smiles": "Cc1nn2c3cc(N4CCNCC4)ccc3nc2c2ccccc12", "z-score": "3.84 (active)"}, {"smiles": "CN1CC=C(c2noc(CCC(=O)Nc3ccc(Cl)cn3)n2)CC1", "z-score": 1.39}, {"smiles": "CC(=O)N[C@H]1CN2CC[C@H](O)[C@@H]2[C@@H](O)[C@@H]1O", "z-score": 0.34}, {"smiles": "CC(C)(C)[C@]1(O)C[C@@H]2OC(=O)C[C@@]23C(=O)O[C@@H]2OC(=O)[C@H](O)[C@]213", "z-score": 2.75}, {"smiles": "c1ccc2sc(N3CCNCC3)nc2c1", "z-score": -0.36}, {"smiles": "O=C(O)C1CSC(c2cccnc2)N1", "note": "(stereo not given)", "z-score": "3.48 (active)"}, {"smiles": "C#CCOc1ccc(C2SCC(=O)Nc3n[nH]c(C)c32)cc1OC", "note": "(stereo not given)", "z-score": 1.62}, {"smiles": "CCC(CC)n1[nH]c(=O)c2c1NC(=O)CSC2c1ccc(Br)cc1", "note": "(stereo not given)", "z-score": 0.25}, {"smiles": "CCC1c2cccn2-c2ccccc2CN1C(=O)Nc1ccc(F)c(Cl)c1", "note": "(stereo not given)", "z-score": 1.12}, {"smiles": "C=CCOc1ccc(C2SCC(=O)Nc3n[nH]c(C)c32)cc1", "note": "(stereo not given)", "z-score": 1.1}]}]}
